# This is a sample that favours compounds with a hit; in the whole collection about 1.5% have one here.
# USP10 block = human USP10 deubiquitinase inhibition; purified USP10, Ub-rhodamine fluorescence, 60 min; inhibition, % at 20 µM; hit rate 1.1% among 47,000
# OTUD3 inh = blocks human OTUD3 ubiquitin-rhodamine cleavage; purified OTUD3, Ub-rhodamine fluorescence, 2 h; hit rate 0.7% among 47,000; inhibition, % at 25 µM; AID 1645858; Q5T2D3
# USP7 block = inhibitors of human USP7 deubiquitinase; Q93009; purified USP7, Ub-rhodamine cleavage fluorescence; inhibition, % at 20 µM; hit rate 0.3% among 47,000; AID 1645854
# UCHL1 inh = human UCHL1 deubiquitinase inhibition. P09936. hit rate 0.2% among 47,000. purified UCHL1, Ub-rhodamine cleavage fluorescence. AID 1645859. inhibition, % at 20 µM
# The depositor's hits bear a star. Rule as the data show it: active = inhibition above about 30%; inactive = the rest.
SMILES,USP10 block,OTUD3 inh,USP7 block,UCHL1 inh
CCOCc1ccc(C(=O)N[C@H](C)c2nc3cc(-c4ccc(OC)cc4)ncn3n2)cc1,35*,-2,0,4
Cc1ccc(Cn2cc(-c3noc(C(=O)Nc4cc(F)ccc4F)n3)nn2)cc1,51*,8,-148,5
Cc1cc(NC(=O)COc2ccc3oc4c(c3c2)CCCC4)n(-c2ccccc2)n1,39*,1,10,2
COc1ccc(OCC(=O)Nc2cc(C)c(O)c(-c3nc4ccccc4o3)c2)cc1,1,2,4,1
CCOC(=O)N1CCN(C(=O)c2ccc(NCc3ccc(F)cc3)c(S(=O)(=O)Nc3cccc(C(F)(F)F)c3)c2)CC1,56*,0,8,8
C(=C\c1nc(-c2cccc(-c3ccn[nH]3)c2)no1)/c1ccco1,-13,5,31*,12
O=C(CCCCn1c(=O)c2ccccc2n(CC(=O)Nc2ccc3c(c2)OCCO3)c1=O)NCc1ccco1,43*,8,7,0
Cc1ccc(NC(=O)Cn2cncc(-c3nc(-c4ccccc4)cs3)c2=O)cc1F,33*,2,14,1
Cc1cccc(NC(=O)Cn2cc(S(=O)(=O)c3ccccc3)c(=O)c3ccc(C)nc32)c1,-4,-92,-8,-33
Cc1nnc(C(=O)Nc2cccc(C(=O)NCCN3CCCCCC3)c2)s1,-8,-172,-38,-39
CCOC(=O)c1ccc(Oc2sccc2[N+](=O)[O-])cc1,4,13,85*,0
CCOc1ccc2c(c1)c(=O)c(C(=O)c1ccc(F)cc1)cn2CC(=O)Nc1ccccc1,28,-1,17,-2
COc1ccc(OC)c(NC(=O)c2cc(S(=O)(=O)N3CCc4ccccc43)ccc2OC)c1,5,6,7,-1
CCOc1cc(=O)c(C(=O)N2CCC(C)CC2)nn1-c1ccc(F)cc1,-2,6,-1,0
Cc1c(Cl)cccc1NC(=O)Cn1cc(C(=O)C2CC2)c2ccccc21,49*,-4,36*,3
CC(OC(=O)c1c2c(nc3ccccc13)CCCCC2)C(=O)Nc1ccc2ccccc2c1 (stereo not given),13,43*,10,4
CC1Cc2nc3ccccc3n2CCN1Cc1ccc(OCCO)cc1 (stereo not given),-1,17,1,0
COc1cc(O)cc2c1C(=O)OC(C)CCCC(O)CCC2 (stereo not given),-6,-7,1,-4
O=c1[nH]c(C2CCN(S(=O)(=O)c3ccc(S(=O)(=O)NC4CC4)cc3)CC2)nc2c1nnn2Cc1cccc(F)c1,5,-7,0,0
Cc1ccc(NC(=O)Cn2cc(C(=O)c3ccccc3)c(=O)c3cc(C)ccc32)cc1,44*,-1,32*,0
COc1ccc(/C=C/C(=O)Nc2cccc(S(=O)(=O)Nc3ccccc3Cl)c2)c(OC)c1,62*,10,9,3
CCOc1ncccc1C(=O)Nc1ccnn1Cc1ccccc1,50*,2,0,-2
Cc1c(OCC(=O)NCC(=O)N2CCC3(O)CCCCC3C2)ccc2c3c(c(=O)oc12)CCCC3 (stereo not given),-4,41*,-4,-1
CC[C@H]1[C@H](C)O[C@@](O)([C@@H](C)[C@H](O)[C@H](C)[C@H]2OC(=O)/C=C/C=C/[C@H](C)[C@@H]([C@@H](C)[C@@H](O)[C@H](C)[C@@]3(O)C[C@@H](O[C@H]4C[C@H](O)[C@H](O)[C@H](C)O4)[C@H](C)[C@@H](C)O3)OC(=O)/C=C/C=C/[C@@H]2C)C[C@@H]1O[C@@H]1C[C@@H](O)[C@@H](O)[C@@H](C)O1,-7,0,-25,0
Cc1ccc(NC(=O)COc2ccc3oc4c(c3c2)CCCC4)cc1,9,16,10,1
SMILES,USP10 block,OTUD3 inh,USP7 block,UCHL1 inh
COc1ccc(-c2nc(-c3cn(-c4cccc(Cl)c4)nn3)no2)c(OC)c1,34*,-3,25,10
COc1ccc(NC(=O)Cn2c(=O)n(CCCC(=O)NC3CCCC3)c(=O)c3cc(Cl)ccc32)c(OC)c1,31*,16,9,3
Cc1cc(OCC(=O)Nc2ccccc2C(=O)Nc2ccccc2)ccc1Cl,35*,4,10,-1
COc1ccc(Cl)cc1NC(=O)CSc1ncnc2nc[nH]c12,47*,-1,22,6
Cc1ccc(C2c3[nH]c4ccccc4c3C[C@H]3C(=O)N(c4cccc5ccccc45)C(=O)N23)cc1 (stereo not given in full),-3,-24,-11,-11
O=C(NCc1ccccc1Cl)C1CCn2c(nc3ccccc32)C1 (stereo not given),-3,-2,-4,-2
O=C(CN1C(=O)CC(c2ccc(F)cc2)=Nc2ccccc21)Nc1ccccc1,15,10,4,9
CCOc1ncccc1CNC(=O)c1cnccn1,-4,-2,-1,-3
O=c1[nH]c(C2CCN(S(=O)(=O)c3ccccc3)CC2)nc2c1nnn2Cc1c(Cl)cccc1Cl,32*,5,7,4
CCOc1ccc2[nH]c(=O)c(-c3nc4cc(C)ccn4c3NC(C)(C)C)cc2c1,-5,-67,-3,-2
COc1ccc(C(=O)N[C@H]2C[C@@H](c3nc(-c4cccnc4)no3)N(C)C2)cc1,3,0,4,1
COc1ccc(NC(=O)Cn2c(=O)n(CCCCC(=O)NCc3ccco3)c(=O)c3ccccc32)cc1Cl,59*,6,3,1
Cc1ccc(C(=O)c2cn(CC(=O)Nc3ccc(F)c(F)c3)c3ccc(F)cc3c2=O)cc1,12,-40,19,-3
COC(=O)CC1CC2=C(C(=O)c3c(O)cccc3C2=O)C(C)O1 (stereo not given),-13,24,-132,5
CCOc1ccc(C2/C(=C(\O)c3ccccc3)C(=O)C(=O)N2c2nc3ccc(F)cc3s2)cc1 (stereo not given),24,0,72*,21
COc1ccc(-c2nc3ccccc3o2)cc1NC(=O)Cc1ccc(OC)c(OC)c1,-9,-89,-4,-1
Cc1sc(NC(=O)Cn2nnc3ccccc3c2=O)nc1-c1ccc2c(c1)CCN2C(=O)C(C)C,13,2,11,2
CCOc1ccc2c(c1)c(=O)c(C(=O)c1ccc(C)cc1)cn2CC(=O)Nc1ccc(C)c(C)c1,66*,0,59*,16
O=C(COc1ccc(Cl)cc1)Nc1noc(-c2ccccc2)n1,50*,-1,30,14
CCCCN1C(=O)C2C(C(=O)Nc3ccc(Oc4ccccc4)cc3)C3C=CC2(O3)C1C(=O)NC1CCCCC1 (stereo not given),15,16,-5,-3
O=C(Cn1cc(C(=O)c2ccccc2)c(=O)c2cc3c(cc21)OCCO3)Nc1ccc2c(c1)OCO2,9,-7,-1,-3
Cc1[nH]n2c(=O)c(Cl)c(-c3ccccc3)nc2c1-c1ccccc1,33*,22,14,4
COc1cccc(NC(=O)c2oc3ccccc3c2NC(=O)COc2cccc(OC)c2)c1,35*,24,3,0
NS(=O)(=O)c1cccc(NC(=O)/C=C/c2cn(-c3ccccc3)nc2-c2cccc([N+](=O)[O-])c2)c1,63*,5,19,5
CC(=O)NS(=O)(=O)c1ccc(NC(=O)/C=C/c2cn(-c3ccccc3)nc2-c2ccccc2)cc1,63*,9,41*,12
O=C(COc1ccc2ccccc2c1)NCc1nnnn1-c1ccc(F)c(F)c1,2,-4,2,0
Cc1ccc(-c2cnc(C3CC3)o2)cc1S(=O)(=O)Nc1ccc(F)c(Cl)c1,39*,0,-37,6
CCc1cnc2c(c1OC)c(=O)n(CC(=O)NCC1CCCO1)c(=O)n2C (stereo not given),-2,-5,-5,-8

# Source: PubChem (Buhrlage Lab, Dana-Farber Cancer Institute and Novartis Institutes for BioMedical Research (Cambridge, Mass))
